Experiment [1] in a line: qHTS assay to identify small molecule antagonists of the thyroid receptor (TR) signaling pathway - cell viability counter screen (AID 743064). Note: nearly all actives have a fitted effect of over 50% in size. Note: potency is the fitted concentration of half-maximal effect. The gist of the method:
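Compounds were tested on GH3.TRE-Luc cells in the presence of T3 at 1 nM final. Following 23.5 h at 37 °C, cell viability was quantified by CellTiter-Fluor.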
For orientation: qHTS replaces the single test concentration by a dilution series.

A short description of experiment [2]: qHTS assay to identify small molecule antagonists of the thyroid receptor (TR) signaling pathway (AID 743065). Note: nearly all actives have a fitted effect of over 55% in size. Note: potency is the fitted concentration of half-maximal effect. The gist of the method: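 GH3.TRE-Luc rat pituitary cells carrying two TR response elements driving luciferase were plated for 4 h, given compound plus 1 nM T3 (final), and incubated 23.5 h at 37 C. ONE-Glo luminescence measured reporter inhibition; CellTiter-Fluor fluorescence tracked cytotoxicity.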

Experiment [3] has as its system thyroid hormone receptor (rat, GH3 cells). Nature of the experiment: qHTS assay to identify small molecule agonists of the thyroid receptor (TR) signaling pathway (AID 743066; calls by dose curve).
Experiment [4] concerns the target Estrogen receptor (Homo sapiens) (UniProt P03372). Description: qHTS assay to identify small molecule antagonists of the estrogen receptor alpha (ER-alpha) signaling pathway (AID 743069; active = well fitted curve in the direction sought with a large enough effect in the signal ratio in the repeat runs, not every such curve was filed as active; inconclusive = weak or mixed curves, or effect the other way; inactive = no such curve, though single readings can be large or run the other way; the % refers to the signal ratio; note: potency is the fitted concentration of half-maximal effect). Summed up:
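Estradiol-stimulated ER-alpha-UAS-bla HEK293 cells, 18 hr compound exposure at 37C. LiveBLAzer B/G substrate, 2 hr RT, fluorescence read.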

Experiment [5] in a line: qHTS assay to identify small molecule antagonists of the estrogen receptor alpha (ER-alpha) signaling pathway - cell viability counter screen (AID 743074; calls by dose curve;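 note: HEK293 cells carrying ER-alpha-UAS-bla reporter stimulated with 17beta-estradiol; nearly all actives have a fitted effect of over 45% in size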).
The target in experiment [6] is Estrogen receptor (Homo sapiens) (UniProt P03372). Description: qHTS assay to identify small molecule agonists of the estrogen receptor alpha (ER-alpha) signaling pathway (AID 743075; calls by dose curve;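 note: HEK293 GripTite cells with ER-alpha and UAS-driven beta-lactamase reporter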).
Sequence of Estrogen receptor (Homo sapiens) (P03372 whole entry, looked up): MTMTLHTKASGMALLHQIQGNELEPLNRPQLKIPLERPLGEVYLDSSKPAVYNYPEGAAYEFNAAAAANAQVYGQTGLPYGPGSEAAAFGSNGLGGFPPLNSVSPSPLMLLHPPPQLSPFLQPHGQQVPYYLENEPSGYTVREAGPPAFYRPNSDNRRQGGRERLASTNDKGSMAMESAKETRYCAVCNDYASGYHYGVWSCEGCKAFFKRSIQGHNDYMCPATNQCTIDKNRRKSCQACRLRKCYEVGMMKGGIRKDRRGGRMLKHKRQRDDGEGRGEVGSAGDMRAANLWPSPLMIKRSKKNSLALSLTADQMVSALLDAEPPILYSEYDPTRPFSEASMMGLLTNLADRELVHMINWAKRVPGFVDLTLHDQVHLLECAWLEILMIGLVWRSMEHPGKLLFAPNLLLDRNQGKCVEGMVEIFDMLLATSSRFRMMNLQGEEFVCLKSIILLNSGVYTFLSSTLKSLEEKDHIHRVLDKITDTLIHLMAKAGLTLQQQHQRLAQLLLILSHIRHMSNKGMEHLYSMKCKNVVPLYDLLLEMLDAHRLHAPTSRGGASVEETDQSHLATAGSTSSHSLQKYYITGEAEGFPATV
For experiment [7] the target is unchanged. Nature of the experiment: qHTS assay to identify small molecule agonists of the estrogen receptor alpha (ER-alpha) signaling pathway using the BG1 cell line (AID 743079). Note: nearly all actives have a fitted effect of over 20% in size. Note: potency is the fitted concentration of half-maximal effect. The following applies: BG1Luc4E2 cells, ERE-luciferase agonist, 22 h; activation: at 70.3 µM (top of the series).
Experiment [8] in a line: qHTS assay to identify small molecule antagonists of the estrogen receptor alpha (ER-alpha) signaling pathway using the BG1 cell line (AID 743080; calls by dose curve;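 note: BG1 cells stimulated with 17beta-estradiol alongside compound; nearly all actives have a fitted effect of over 25% in size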). Summed up: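 Endogenous full-length ER-alpha in BG1-Luc-4E2 cells drives a stably integrated 4×ERE luciferase gene; compounds were tested against 17beta-estradiol over 21.5 h, with luminescence and multiplexed viability fluorescence recorded.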

Experiment [9] in a line: qHTS assay to identify small molecule antagonists of the estrogen receptor alpha (ER-alpha) signaling pathway using the BG1 cell line - cell viability counter screen (AID 743081).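 Note: compound given together with 17beta-estradiol as the ER stimulus; nearly all actives have a fitted effect of over 45% in size.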 Note: potency is the fitted concentration of half-maximal effect.
The next experiment deals with Aromatase (Homo sapiens) (UniProt P11511). Description: qHTS assay to identify aromatase inhibitors (AID 743083). Note: nearly all actives have a fitted effect of over 55% in size.
Sequence of Aromatase (Homo sapiens) (P11511 whole entry, looked up): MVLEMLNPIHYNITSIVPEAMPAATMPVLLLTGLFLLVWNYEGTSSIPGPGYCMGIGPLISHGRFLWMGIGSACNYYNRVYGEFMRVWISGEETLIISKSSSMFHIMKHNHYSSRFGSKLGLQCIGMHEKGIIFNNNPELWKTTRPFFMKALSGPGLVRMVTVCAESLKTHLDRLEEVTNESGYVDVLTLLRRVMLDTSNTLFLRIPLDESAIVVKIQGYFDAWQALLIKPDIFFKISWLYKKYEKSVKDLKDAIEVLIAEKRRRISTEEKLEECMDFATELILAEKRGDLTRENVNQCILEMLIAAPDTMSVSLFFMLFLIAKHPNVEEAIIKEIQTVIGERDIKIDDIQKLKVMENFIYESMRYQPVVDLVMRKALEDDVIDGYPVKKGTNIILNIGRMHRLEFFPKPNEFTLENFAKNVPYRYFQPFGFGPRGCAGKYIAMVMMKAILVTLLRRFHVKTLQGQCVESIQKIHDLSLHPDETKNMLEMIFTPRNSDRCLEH

Active and inactive are the calls of the source. Unless noted, calls come from the whole dose curve; as a rule, active = well fitted curve in the direction sought with a large enough effect in the repeat runs; inconclusive = weak or mixed curves; inactive = no such curve, though single readings can be large; an effect the other way counts as inactive or inconclusive. Non-standard residues stand in square brackets, D forms with d. Residues, ends and D or L forms follow the SMILES beside them. pGlu = O=C1CC[C@@H](C(=O)O)N1; Thz = O=C(O)[C@@H]1CSCN1

For the molecule `CCOC(=O)[C@@H](N)CS`, the Potency entry in experiment [1], in experiment [2], in [3], in experiment [4], in experiment [5] and in [6] was “inactive” in each case. In addition, the Potency result (in experiment [8]; in experiment [9]; with Aromatase (Homo sapiens)) was “inactive” throughout. The Potency in experiment [7] was 29.8 µM (active).

As for `CO[C@@H]1[C@@H](O[C@@H]2O[C@H](C)[C@@H](O[C@H]3C[C@@](C)(O)[C@@H](OC(=O)CC(C)C)[C@H](C)O3)[C@H](N(C)C)[C@H]2O)[C@@H](CC=O)C[C@@H](C)[C@@H](O)/C=C/C=C/C[C@@H](C)OC(=O)C[C@H]1O`, the Potency result in experiment [1], in experiment [2], in experiment [3], in experiment [4], in experiment [5] and in [6] was “inactive” in each case. Moreover, the Potency result (in [8]; in experiment [9]; in the experiment with Aromatase (Homo sapiens)) was “inactive” in each case. Further, the Potency in [7] is 13.3 µM (active).

As to `CCN(CC)CCOC(=O)c1cccnc1`, the Potency entry in experiment [1], in experiment [2], in experiment [3], in experiment [4], in experiment [5] and in experiment [6] was “inactive” each time. For the same molecule, the Potency result (in experiment [7]; in experiment [8]; in [9]; with Aromatase (Homo sapiens)) was “inactive” throughout.

On to `O=C1CC[C@@H](C(=O)N2CSC[C@H]2C(=O)O)N1` ([pGlu]-[Thz]-OH), for which the Potency entry in experiment [1], in experiment [2], in experiment [3], in experiment [4], in [5] and in [6] was “inactive” throughout. Moreover, the Potency entry (in experiment [7]; in experiment [8]; in experiment [9]; with Aromatase (Homo sapiens)) was “inactive” throughout.

Consider `COC(=O)CC[C@H](N)C(=O)O`, for which the Potency entry in experiment [1], in experiment [2], in experiment [3], in experiment [4], in [5] and in experiment [6] was “inactive” each time. Also, the Potency entry (in experiment [7]; in [8]; in [9]; in the experiment with Aromatase (Homo sapiens)) was “inactive” throughout.

In the case of `O=P(O)(O)OC[C@H](O)CO`, the Potency result in experiment [1], in experiment [2], in [3], in experiment [4], in experiment [5] and in experiment [6] was “inactive” in each case. The Potency entry (in experiment [7]; in experiment [8]; in experiment [9]; with Aromatase (Homo sapiens)) was “inactive” each time.

For the molecule `CC1(C)S[C@@H]2[C@H](NC(=O)[C@H](N)c3ccccc3)C(=O)N2[C@H]1C(=O)OCOC(=O)[C@@H]1N2C(=O)C[C@H]2S(=O)(=O)C1(C)C`, the Potency entry in [1], in [2], in experiment [3], in [5], in [6] and in experiment [7] was “inactive” each time. Further, the Potency result (in experiment [8]; in experiment [9]; in the experiment with Aromatase (Homo sapiens)) was “inactive” each time. The Potency in experiment [4] is 13.4 µM [inconclusive] (active).

In the case of `COc1ccc(C(=O)CCC(=O)O)c2ccccc12`, the Potency result in [1], in experiment [2], in experiment [3], in experiment [4], in [5] and in [6] was “inactive” each time. Besides, the Potency entry (in experiment [7]; in experiment [8]; in experiment [9]; with Aromatase (Homo sapiens)) was “inactive” each time.

Turning to `NCc1ccccc1CC(=O)N[C@@H]1C(=O)N2C(C(=O)O)=C(CSc3nnnn3CC(=O)O)CS[C@H]12`, the Potency result in experiment [1], in [2], in [3], in [4], in [5] and in experiment [6] was “inactive” in each case. Besides, the Potency entry (in [7]; in experiment [8]; in [9]; in the experiment with Aromatase (Homo sapiens)) was “inactive” in each case.

Consider `O=S(=O)(O)CCCS(=O)(=O)O`, for which the Potency entry in experiment [1], in experiment [2], in experiment [3], in experiment [4], in [5] and in [6] was “inactive” each time. Further, the Potency entry (in experiment [7]; in [8]; in [9]; in the experiment with Aromatase (Homo sapiens)) was “inactive” in each case.

Turning to `O=C1O[C@H]2[C@H](O)[C@@H]1OC(O)[C@H]2O` (stereo not given in full), the Potency result in experiment [1], in [2], in experiment [3], in experiment [4], in [5] and in [6] was “inactive” each time. For the same molecule, the Potency result (in [8]; in [9]; with Aromatase (Homo sapiens)) was “inactive” in each case. Further, the Potency in experiment [7] is 13.3 µM (active).

As for `CC1(C)[C@@H]2CC[C@@]1(C)[C@H](OC(=O)CSC#N)C2`, the Potency entry in experiment [1], in [2], in experiment [3], in [4], in experiment [5] and in experiment [6] was “inactive” throughout. Moreover, the Potency result (in experiment [7]; in experiment [8]; in experiment [9]; with Aromatase (Homo sapiens)) was “inactive” each time.

As for `CCCc1ccc(C(=O)O)cc1`, the Potency entry in [1], in [2], in experiment [3], in experiment [4], in experiment [5] and in experiment [6] was “inactive” throughout. Further, the Potency result (in experiment [7]; in [8]; in experiment [9]; with Aromatase (Homo sapiens)) was “inactive” throughout.

Consider `NC(=O)OCC(O)COc1ccc(Cl)cc1` (stereo not given), for which the Potency entry in experiment [1], in experiment [2], in [3], in [4], in experiment [5] and in experiment [6] was “inactive” in each case. Also, the Potency entry (in experiment [7]; in experiment [8]; in experiment [9]; in the experiment with Aromatase (Homo sapiens)) was “inactive” each time.

As for `C=C[C@]1(C)C[C@@H](OC(=O)CSCCN(CC)CC)[C@]2(C)[C@H](C)CC[C@]3(CCC(=O)[C@H]32)[C@@H](C)[C@@H]1O`, the Potency was 10.6 µM (active) in [1], 23.7 µM (active) in experiment [2] and 10.6 µM (active) in experiment [9]. In addition, the Potency entry in experiment [3], in experiment [4], in experiment [5], in experiment [6], in experiment [7] and in experiment [8] was “inactive” in each case. Moreover, in the experiment with Aromatase (Homo sapiens), the Potency entry was “inactive”.

For `CC[C@H](CC[C@@H](C)[C@H]1CC[C@H]2[C@@H]3CC=C4C[C@@H](O)CC[C@]4(C)[C@H]3CC[C@]12C)C(C)C`, the Potency result in experiment [1], in [2], in [3], in experiment [4], in experiment [5] and in [6] was “inactive” throughout. Moreover, the Potency entry (in experiment [7]; in experiment [8]; in [9]; in the experiment with Aromatase (Homo sapiens)) was “inactive” throughout.

For the molecule `NS(=O)(=O)c1cc2c(cc1Cl)NC(Cc1ccccc1)NS2(=O)=O` (stereo not given), the Potency entry in [1], in experiment [2], in [3], in experiment [4], in experiment [5] and in experiment [6] was “inactive” in each case. The Potency result (in [7]; in experiment [8]; in [9]; with Aromatase (Homo sapiens)) was “inactive” each time.

Regarding `Cn1nnnc1SCC1=C(C(=O)O)N2C(=O)[C@@H](NC(=O)[C@H](O)c3ccccc3)[C@H]2SC1`, the Potency result in [1], in experiment [2], in experiment [3], in [4], in experiment [5] and in experiment [6] was “inactive” throughout. Besides, the Potency entry (in experiment [7]; in [8]; in [9]; in the experiment with Aromatase (Homo sapiens)) was “inactive” in each case.

On to `CO/N=C(\C(=O)N[C@@H]1C(=O)N2C(C(=O)O)=C(CSC(=O)c3ccco3)CS[C@H]12)c1csc(N)n1`, for which the Potency entry in experiment [1], in experiment [2], in [3], in experiment [4], in [5] and in [6] was “inactive” each time. The Potency result (in experiment [7]; in experiment [8]; in [9]; with Aromatase (Homo sapiens)) was “inactive” in each case.
